These results are taken from PMC7862700, “An all-to-all approach to the identification of sequence-specific readers for epigenetic DNA modifications on cytosine”.

Common to all, as to experiment: DAPPL (digital affinity profiling via proximity ligation, sequencing); 10 mM Tris-HCl pH 7.5, 50 mM NaCl, 1 mM DTT, 4% glycerol, room temperature, 30 min; GST-TFs on glutathione beads, 16-mer random dsDNA library, 0.1% formaldehyde crosslink after washing; high values mean tight binding
Common to all, as to conditions: protein: recombinant; tags: N-terminal GST; dsDNA, one strand shown

One test concerns the target T1, ELK1 (Homo sapiens, UniProt P19419 1-428).
T1 sequence: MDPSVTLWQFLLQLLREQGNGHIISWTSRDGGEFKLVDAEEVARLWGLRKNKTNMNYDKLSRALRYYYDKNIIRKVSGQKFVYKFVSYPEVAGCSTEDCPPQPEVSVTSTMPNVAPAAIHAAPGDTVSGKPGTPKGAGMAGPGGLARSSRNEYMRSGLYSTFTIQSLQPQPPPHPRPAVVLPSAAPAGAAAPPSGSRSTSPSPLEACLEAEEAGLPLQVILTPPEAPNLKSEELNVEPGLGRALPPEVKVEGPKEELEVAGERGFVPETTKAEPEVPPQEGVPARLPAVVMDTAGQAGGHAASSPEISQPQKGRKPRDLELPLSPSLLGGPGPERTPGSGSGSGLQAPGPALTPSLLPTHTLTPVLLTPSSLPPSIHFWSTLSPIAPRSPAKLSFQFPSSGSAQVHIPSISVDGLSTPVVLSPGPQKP
In a few lines:
(§1)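 Each value of binding signal is a hexamer's read frequency for a factor divided by the same hexamer's frequency in the tag-only sample. Barcoded, bead-captured GST fusions of human transcription factors made in yeast were pooled with that sample and incubated with 200 nmole of a random double-stranded 16-mer DNA library in Tris/NaCl/DTT/glycerol buffer at room temperature for 30 min. Washing, 0.1% formaldehyde crosslinking, proximity ligation, PCR and Illumina NextSeq500 sequencing followed.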

The next test addresses T2, GABPA (Homo sapiens, UniProt Q06546 1-454).
T2 sequence: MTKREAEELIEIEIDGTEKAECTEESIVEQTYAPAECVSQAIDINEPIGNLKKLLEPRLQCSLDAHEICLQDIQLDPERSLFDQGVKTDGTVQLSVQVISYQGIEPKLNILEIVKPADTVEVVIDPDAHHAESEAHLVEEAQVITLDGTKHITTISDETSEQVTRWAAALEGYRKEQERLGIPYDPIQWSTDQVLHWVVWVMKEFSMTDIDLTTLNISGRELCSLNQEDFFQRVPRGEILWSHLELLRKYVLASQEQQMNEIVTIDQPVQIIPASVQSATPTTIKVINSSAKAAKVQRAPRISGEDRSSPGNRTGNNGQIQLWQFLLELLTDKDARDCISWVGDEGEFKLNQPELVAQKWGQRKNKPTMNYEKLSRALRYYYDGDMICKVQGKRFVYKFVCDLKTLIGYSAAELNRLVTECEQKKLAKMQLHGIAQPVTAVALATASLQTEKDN
In a few lines:
as §1

The next test addresses T3, ERG (Homo sapiens, UniProt P11308 1-479).
T3 sequence: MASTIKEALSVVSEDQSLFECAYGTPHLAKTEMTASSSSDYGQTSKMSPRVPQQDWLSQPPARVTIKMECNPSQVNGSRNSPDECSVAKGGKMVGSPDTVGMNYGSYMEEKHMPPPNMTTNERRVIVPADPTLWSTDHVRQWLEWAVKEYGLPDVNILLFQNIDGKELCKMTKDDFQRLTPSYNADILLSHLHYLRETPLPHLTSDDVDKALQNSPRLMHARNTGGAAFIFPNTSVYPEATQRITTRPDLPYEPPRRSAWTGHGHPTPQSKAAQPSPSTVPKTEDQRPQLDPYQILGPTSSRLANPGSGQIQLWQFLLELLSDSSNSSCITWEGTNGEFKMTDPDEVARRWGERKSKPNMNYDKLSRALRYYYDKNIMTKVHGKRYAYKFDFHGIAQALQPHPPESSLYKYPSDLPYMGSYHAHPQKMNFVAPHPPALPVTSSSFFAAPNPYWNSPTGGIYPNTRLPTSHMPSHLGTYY
The method in brief:
as §1

The target in another test is ELF1 (Homo sapiens, UniProt P32519 1-619). The method in brief: as §1
Sequence of ELF1 (P32519 whole entry): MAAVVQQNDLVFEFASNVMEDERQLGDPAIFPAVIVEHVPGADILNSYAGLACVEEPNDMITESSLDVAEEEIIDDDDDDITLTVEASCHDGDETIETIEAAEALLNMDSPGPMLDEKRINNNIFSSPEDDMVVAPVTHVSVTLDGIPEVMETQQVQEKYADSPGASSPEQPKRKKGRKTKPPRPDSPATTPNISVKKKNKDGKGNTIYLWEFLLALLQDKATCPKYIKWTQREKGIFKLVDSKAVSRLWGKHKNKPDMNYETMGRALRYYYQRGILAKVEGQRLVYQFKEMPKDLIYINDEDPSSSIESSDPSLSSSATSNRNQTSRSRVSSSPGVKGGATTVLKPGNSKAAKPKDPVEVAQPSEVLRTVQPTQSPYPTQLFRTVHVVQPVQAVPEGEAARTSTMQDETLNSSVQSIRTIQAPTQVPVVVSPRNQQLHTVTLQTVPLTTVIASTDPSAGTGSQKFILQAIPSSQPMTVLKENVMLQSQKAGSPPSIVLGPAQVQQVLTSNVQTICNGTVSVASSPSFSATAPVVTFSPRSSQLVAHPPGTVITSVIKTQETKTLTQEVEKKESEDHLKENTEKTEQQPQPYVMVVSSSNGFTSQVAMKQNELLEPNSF
Another test deals with T4, EHF (Homo sapiens, UniProt Q9NZC4 1-300).
T4 sequence: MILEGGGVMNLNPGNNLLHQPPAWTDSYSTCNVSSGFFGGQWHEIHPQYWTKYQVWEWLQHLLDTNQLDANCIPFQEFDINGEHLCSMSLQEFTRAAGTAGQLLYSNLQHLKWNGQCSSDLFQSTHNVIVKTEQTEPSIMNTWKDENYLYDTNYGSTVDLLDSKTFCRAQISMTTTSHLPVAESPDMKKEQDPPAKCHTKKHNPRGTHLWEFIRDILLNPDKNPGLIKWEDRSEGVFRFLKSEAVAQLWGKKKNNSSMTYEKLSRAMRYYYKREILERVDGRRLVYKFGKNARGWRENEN
In a few lines: as §1

The next test concerns the target SPI1 (Homo sapiens, UniProt P17947 1-270). In a few lines:
as §1

The next test has as its target SPIB (Homo sapiens, UniProt Q01892 1-262). In a few lines:
as §1

In another test the target is T5, SPIC (Homo sapiens, UniProt Q8N5J4 1-248).
T5 sequence: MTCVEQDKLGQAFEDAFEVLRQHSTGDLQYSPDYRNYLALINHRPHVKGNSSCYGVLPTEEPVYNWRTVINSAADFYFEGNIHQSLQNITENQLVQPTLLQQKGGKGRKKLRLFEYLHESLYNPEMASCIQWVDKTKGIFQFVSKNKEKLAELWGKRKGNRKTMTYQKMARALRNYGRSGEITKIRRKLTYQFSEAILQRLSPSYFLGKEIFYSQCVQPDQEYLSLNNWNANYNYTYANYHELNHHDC
In a few lines: as §1

A further test deals with ELF4 (Homo sapiens, UniProt Q99607 1-663). The method in brief: as §1
Sequence of ELF4 (Q99607 whole entry): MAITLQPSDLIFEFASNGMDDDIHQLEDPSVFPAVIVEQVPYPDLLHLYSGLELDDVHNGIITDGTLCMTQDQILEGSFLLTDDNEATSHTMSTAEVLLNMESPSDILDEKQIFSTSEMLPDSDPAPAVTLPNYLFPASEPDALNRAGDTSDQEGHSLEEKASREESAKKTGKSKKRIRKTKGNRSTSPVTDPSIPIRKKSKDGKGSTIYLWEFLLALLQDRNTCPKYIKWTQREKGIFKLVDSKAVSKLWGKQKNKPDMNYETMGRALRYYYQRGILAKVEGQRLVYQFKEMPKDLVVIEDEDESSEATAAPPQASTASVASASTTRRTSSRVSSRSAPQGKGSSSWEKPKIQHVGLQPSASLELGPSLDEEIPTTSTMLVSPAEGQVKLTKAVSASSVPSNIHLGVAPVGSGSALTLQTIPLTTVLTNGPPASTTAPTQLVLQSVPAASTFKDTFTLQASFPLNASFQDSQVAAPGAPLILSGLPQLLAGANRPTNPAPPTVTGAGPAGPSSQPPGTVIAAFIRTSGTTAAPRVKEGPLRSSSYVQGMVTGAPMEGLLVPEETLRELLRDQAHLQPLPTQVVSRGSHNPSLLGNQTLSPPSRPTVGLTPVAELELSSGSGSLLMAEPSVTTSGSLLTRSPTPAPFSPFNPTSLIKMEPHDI
The next test addresses T6, ELK4 (Homo sapiens, UniProt P28324-2 1-405).
T6 sequence: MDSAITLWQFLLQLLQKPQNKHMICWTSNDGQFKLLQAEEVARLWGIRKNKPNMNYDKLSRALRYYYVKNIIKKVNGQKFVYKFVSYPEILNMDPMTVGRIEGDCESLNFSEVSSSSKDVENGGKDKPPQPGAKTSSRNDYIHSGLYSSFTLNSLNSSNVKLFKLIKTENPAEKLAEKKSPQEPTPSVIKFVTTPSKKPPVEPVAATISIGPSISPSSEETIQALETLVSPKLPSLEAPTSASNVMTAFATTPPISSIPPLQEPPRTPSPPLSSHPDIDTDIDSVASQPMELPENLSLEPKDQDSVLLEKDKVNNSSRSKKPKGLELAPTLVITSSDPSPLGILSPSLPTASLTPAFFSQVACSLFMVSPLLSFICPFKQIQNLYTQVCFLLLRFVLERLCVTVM
In a few lines: as §1

Another test addresses ETV1 (Homo sapiens, UniProt P50549 1-477). The method in brief:
as §1

The next test has as its target T7, ERF (Homo sapiens, UniProt P50548 1-548).
T7 sequence: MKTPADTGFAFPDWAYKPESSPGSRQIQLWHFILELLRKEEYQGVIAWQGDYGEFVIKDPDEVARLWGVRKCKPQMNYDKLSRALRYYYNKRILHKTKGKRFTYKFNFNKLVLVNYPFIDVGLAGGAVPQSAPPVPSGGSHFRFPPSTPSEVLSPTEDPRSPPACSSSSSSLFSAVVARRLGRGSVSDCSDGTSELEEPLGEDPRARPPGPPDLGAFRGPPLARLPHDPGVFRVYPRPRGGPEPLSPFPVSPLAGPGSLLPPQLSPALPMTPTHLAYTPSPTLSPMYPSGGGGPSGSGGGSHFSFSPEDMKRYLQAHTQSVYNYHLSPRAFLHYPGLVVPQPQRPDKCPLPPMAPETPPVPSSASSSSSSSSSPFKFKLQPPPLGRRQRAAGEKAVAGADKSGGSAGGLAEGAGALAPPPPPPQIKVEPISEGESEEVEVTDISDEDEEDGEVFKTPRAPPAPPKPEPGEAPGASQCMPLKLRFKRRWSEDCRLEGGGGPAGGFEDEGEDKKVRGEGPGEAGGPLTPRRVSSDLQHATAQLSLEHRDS
The method in brief: as §1

A further test deals with T8, ETV3L (Homo sapiens, UniProt Q6ZN32 1-361).
T8 sequence: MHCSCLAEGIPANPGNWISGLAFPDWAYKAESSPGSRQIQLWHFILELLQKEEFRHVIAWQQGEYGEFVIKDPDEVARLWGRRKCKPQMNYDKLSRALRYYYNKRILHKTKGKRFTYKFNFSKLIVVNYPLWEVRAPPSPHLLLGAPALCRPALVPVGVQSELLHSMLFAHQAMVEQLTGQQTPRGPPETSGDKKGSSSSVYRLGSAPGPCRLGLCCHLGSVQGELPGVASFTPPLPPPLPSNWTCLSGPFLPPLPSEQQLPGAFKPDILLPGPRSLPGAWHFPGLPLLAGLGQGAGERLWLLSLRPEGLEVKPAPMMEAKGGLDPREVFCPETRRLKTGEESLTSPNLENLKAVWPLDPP
In a few lines: as §1

The target of the next test is T9, SPDEF (Homo sapiens, UniProt O95238 1-335).
T9 sequence: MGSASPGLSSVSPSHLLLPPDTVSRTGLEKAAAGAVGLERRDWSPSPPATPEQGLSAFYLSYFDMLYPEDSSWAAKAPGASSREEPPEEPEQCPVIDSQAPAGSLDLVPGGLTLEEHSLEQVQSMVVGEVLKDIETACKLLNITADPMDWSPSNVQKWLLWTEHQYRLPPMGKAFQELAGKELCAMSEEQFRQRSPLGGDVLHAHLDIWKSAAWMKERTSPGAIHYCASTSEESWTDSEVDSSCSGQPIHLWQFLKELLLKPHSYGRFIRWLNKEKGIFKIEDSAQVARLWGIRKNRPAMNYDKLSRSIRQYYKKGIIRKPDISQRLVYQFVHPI
The method in brief:
as §1

A further test deals with T10, ETV7 (Homo sapiens, UniProt Q9Y603 1-341).
T10 sequence: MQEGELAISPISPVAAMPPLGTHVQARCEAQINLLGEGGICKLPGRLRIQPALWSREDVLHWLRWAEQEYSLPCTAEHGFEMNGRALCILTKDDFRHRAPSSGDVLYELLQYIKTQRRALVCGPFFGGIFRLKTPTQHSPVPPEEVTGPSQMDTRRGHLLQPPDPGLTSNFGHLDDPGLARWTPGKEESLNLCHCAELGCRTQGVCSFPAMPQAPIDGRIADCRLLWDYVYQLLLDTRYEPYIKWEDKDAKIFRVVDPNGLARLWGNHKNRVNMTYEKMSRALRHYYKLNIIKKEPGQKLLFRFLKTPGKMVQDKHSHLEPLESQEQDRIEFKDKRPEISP
The method in brief: as §1

Another test deals with T11, ETV3 (Homo sapiens, UniProt P41162-2 1-143).
T11 sequence: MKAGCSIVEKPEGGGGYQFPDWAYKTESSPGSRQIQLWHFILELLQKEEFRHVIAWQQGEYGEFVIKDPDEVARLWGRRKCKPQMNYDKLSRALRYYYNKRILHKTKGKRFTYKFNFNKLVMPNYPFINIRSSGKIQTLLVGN
The method in brief:
as §1

Another test addresses ETV6 (Homo sapiens, UniProt P41212 1-452). In a few lines:
as §1

Sequence of SPIB (Q01892 whole entry): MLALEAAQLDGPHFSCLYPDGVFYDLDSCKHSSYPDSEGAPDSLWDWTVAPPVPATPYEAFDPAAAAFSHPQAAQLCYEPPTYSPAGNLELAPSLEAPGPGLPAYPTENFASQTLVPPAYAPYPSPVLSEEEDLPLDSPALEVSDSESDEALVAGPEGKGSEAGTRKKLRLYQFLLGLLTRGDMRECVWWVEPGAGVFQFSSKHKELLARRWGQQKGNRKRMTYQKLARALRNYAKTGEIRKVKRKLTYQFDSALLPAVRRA
Sequence of ETV1 (P50549 whole entry): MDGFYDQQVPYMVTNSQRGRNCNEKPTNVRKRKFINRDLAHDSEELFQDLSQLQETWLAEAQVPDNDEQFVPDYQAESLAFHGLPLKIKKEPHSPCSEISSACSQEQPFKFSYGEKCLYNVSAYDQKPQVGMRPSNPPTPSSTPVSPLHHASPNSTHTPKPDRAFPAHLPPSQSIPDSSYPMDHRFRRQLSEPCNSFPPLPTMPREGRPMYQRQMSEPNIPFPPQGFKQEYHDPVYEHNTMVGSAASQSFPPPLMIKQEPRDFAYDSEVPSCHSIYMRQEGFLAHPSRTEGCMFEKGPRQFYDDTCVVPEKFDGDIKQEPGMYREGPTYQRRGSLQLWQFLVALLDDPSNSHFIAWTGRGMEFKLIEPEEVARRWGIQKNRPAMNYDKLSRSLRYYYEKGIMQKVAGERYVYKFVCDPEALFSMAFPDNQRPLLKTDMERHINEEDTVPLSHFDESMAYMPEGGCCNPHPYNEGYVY
Sequence of ETV6 (P41212 whole entry): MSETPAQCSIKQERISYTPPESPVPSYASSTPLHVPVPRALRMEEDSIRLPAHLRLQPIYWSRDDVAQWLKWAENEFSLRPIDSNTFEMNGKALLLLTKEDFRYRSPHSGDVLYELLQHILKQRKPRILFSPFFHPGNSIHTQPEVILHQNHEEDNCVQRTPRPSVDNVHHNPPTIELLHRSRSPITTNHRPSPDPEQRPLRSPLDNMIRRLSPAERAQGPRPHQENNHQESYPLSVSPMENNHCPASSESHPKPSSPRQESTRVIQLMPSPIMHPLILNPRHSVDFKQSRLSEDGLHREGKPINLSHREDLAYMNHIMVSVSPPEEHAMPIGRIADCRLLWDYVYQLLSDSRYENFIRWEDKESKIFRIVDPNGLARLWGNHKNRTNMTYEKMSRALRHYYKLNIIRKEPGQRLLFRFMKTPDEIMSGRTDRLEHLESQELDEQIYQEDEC

CTTAAG: the binding signal in the test with ELK1 is 1.11 fold enrichment (6-mer frequency, TF over GST control); with GABPA, 1.13 fold enrichment (6-mer frequency, TF over GST control); in the test with ERG, 1.09 fold enrichment (6-mer frequency, TF over GST control); in the test with ELF1 it was 1.09 fold enrichment (6-mer frequency, TF over GST control); with EHF, 1.1 fold enrichment (6-mer frequency, TF over GST control); in the test with SPI1, 1 fold enrichment (6-mer frequency, TF over GST control). In addition, the binding signal in the test with SPIB was 1.11 fold enrichment (6-mer frequency, TF over GST control); in the test with SPIC, 1.1 fold enrichment (6-mer frequency, TF over GST control); with ELF4, 1.07 fold enrichment (6-mer frequency, TF over GST control); in the test with ELK4 it was 1.06 fold enrichment (6-mer frequency, TF over GST control); in the test with ETV1, 1.1 fold enrichment (6-mer frequency, TF over GST control); with ERF, 1.07 fold enrichment (6-mer frequency, TF over GST control). Besides, the binding signal in the test with ETV3L was 1.08 fold enrichment (6-mer frequency, TF over GST control); in the test with SPDEF, 1.04 fold enrichment (6-mer frequency, TF over GST control); with ETV7, 1.04 fold enrichment (6-mer frequency, TF over GST control); in the test with ETV3, 1.13 fold enrichment (6-mer frequency, TF over GST control); in the test with ETV6, 1.03 fold enrichment (6-mer frequency, TF over GST control).
